Reference: PubChem BioAssay

assay: small-molecule microarray binders of probe aCHRDL2, primary screen, biochemical, biotinylated probe, 635/667 nm fluorescence (AID 1100); conditions: higher = more signal

Row | SMILES | composite z-score
1 | Cc1ccccc1C(O)C1C=CC2C(=O)N(c3ccccc3)C(=O)C2N1Nc1ccc(C(C)C)cc1 (stereo not given) | 0.857
2 | CCS[C@H]1[C@@H](C(=O)O)[C@H](c2ccc(C)cc2)N(S(=O)(=O)c2ccc(C)cc2)[C@@H]1CC | 0.907
3 | COc1cc(NN2C(C(O)c3ccco3)C=CC3C(=O)N(c4ccccc4)C(=O)C32)cc(OC)c1OC (stereo not given) | 0.485
4 | CNS(=O)(=O)c1ccc(C)cc1 | -0.446
5 | O=C1N(Cc2ccccc2)c2ccccc2[C@@H]2OC(c3ccc(OCCCO)cc3)=N[C@]12CCS(=O)(=O)c1ccccc1 | 0.78
6 | COc1cc2c(cc1O)C(C1CC1)N(Cc1sc3ccccc3c1Cl)CC2 (stereo not given) | 0.652
7 | Oc1ccc2cc[n+](Cc3sc4ccccc4c3Cl)cc2c1 | 0.799
8 | CC(C)N1C(=O)C[C@@](C(=O)NCC(F)(F)F)(c2ccc([N+](=O)[O-])cc2)[C@H]1c1ccc(CO)cc1 | 0.52
9 | COCCCNC(=O)[C@@]1(C)c2ccccc2C(=O)N(C(C)C)[C@H]1c1ccc(CO)cc1 | 0.343
10 | COCCOC(=O)N1C(=O)[C@@]2(c3cc(C#CCC(C(=O)OC)C(=O)OC)ccc31)[C@H](c1ccccc1OCCO)N1[C@H](c3ccccc3)[C@H](c3ccccc3)OC(=O)[C@H]1[C@@H]2C(=O)N1CCN(c2ncccn2)CC1 | 0.237
11 | CCOC(=O)[C@H]1C/C=C/C[C@H](C(=O)OCC)C(=O)O[C@H]2[C@@H](OC)O[C@H](CO)[C@@H](OC(=O)c3c(OC)cccc3OC)[C@@H]2OC1=O | 0.152
12 | C=C(COC)/C(=C/C[C@@H](OC(=O)c1ccncc1)c1ccc(CO)o1)c1cc(C(=O)OC)ccc1OC | -0.623
13 | CC(C)N1C(=O)c2ccccc2[C@](C)(C(=O)NCCN2CCOCC2)[C@@H]1c1ccc(CO)cc1 | 0.987
14 | COCCCNC(=O)[C@@H]1c2ccccc2C(=O)N(Cc2ccccc2Cl)[C@H]1c1ccc(CO)cc1 | 0.199
15 | CC(C)NC(=O)[C@@]1(c2ccc([N+](=O)[O-])cc2)CC(=O)N(C2CCCCC2)[C@@H]1c1ccc(CO)cc1I | 0.902
16 | C=C(CCCC)/C(=C/C[C@H](OC(C)=O)c1ccccc1OCCO)c1cc(C(=O)OC)ccc1OC | -0.285
17 | COCCOC(=O)N1C(=O)[C@@]2(c3cc(C#Cc4ccc(OC)cc4)ccc31)[C@H](c1ccc(O)cc1)N1[C@H](c3ccccc3)[C@H](c3ccccc3)OC(=O)[C@H]1[C@@H]2C(=O)N1CCc2cc(OC)c(OC)cc2C1 | -0.0098
18 | O=C1C2C=CC(C(O)Cc3ccccc3)N(n3cnnc3)C2C(=O)N1Cc1ccccc1 (stereo not given) | 0.868

Row | SMILES | composite z-score
19 | C=CC[C@]1(C(=O)NCc2ccccc2)N=C(c2ccc(OCCCO)cc2)O[C@H]1c1ccccc1N=[N+]=[N-] | 1.11
20 | CCOC(=O)C[C@H]1[C@H](OC(=O)c2ccc(C(=O)c3ccccc3)cc2)[C@@H](NC(=O)c2ccc3ccccc3n2)c2cc(OCCCO)ccc2N1C(=O)c1ccccc1 | 0.628
21 | CN(C)C(=O)[C@@]1(CCS(=O)(=O)c2ccccc2)COC(c2ccc(OCCCO)cc2)=N1 | 0.977
22 | COc1ccccc1CN1C(=O)c2ccccc2[C@@H](C(=O)NC2CC2)[C@@H]1c1ccc(CO)cc1 | 0.556
23 | COC(=O)[C@H](Cc1ccccc1)N[C@@H](/C=C/C1CC1)[C@H](O)Cc1ccccc1 | 0.442
24 | O=C1C2C=CC(C(O)c3cccc4ccccc34)N(Nc3ccccc3F)C2C(=O)N1c1ccccc1 (stereo not given) | 1.02
25 | O=C(CS)NCCCCCCNC(=O)[C@@H]1C[C@@H]2C(=O)N[C@@H](Cc3ccccc3)C(=O)N2[C@@H]1c1cccc(OCCO)c1 | 0.594
26 | NC(=O)NCC#Cc1ccc2c(c1)[C@]1(C(=O)N2)[C@H](C(N)=O)[C@H]2C(=O)O[C@H](c3ccccc3)[C@H](c3ccccc3)N2[C@@H]1c1ccc(O)cc1 | -0.142
27 | CCCC[C@@H]1C[C@H]1[C@@H](NC(=O)c1cccs1)c1ccc(-c2ccccc2)cc1 | 0.69
28 | C=CCOC(=O)[C@H]1[C@@H]2C(=O)O[C@@H](c3ccccc3)[C@@H](c3ccccc3)N2[C@@H](c2ccc(OCCOC(=O)[C@@H]3C[C@@H]4C(=O)N[C@@H](CCCCNC(C)=O)C(=O)N4[C@@H]3c3ccc(O)cc3)cc2)[C@]12C(=O)Nc1ccccc12 | -0.187
29 | CCCCCCc1nc(-c2ccc(OC)nc2)cc2c1[Si](C(C)C)(C(C)C)O[C@H]2c1ccccc1 | -0.459
30 | CC(C)C(CO)N1C(=O)[C@@H]2C3C(=O)OCCC/C=C\[C@H]3OC23C=CCN(CCN2CCOCC2)C(=O)[C@@H]13 (stereo not given in full) | -0.45
31 | C=C(COC)/C(=C/C[C@@H](OC(C)=O)c1ccc(OCCO)cc1)c1cnc2ccccc2c1 | 0.352
32 | CN(C)CCCCCCNC(=O)[C@@H]1C[C@@H]2C(=O)N[C@@H](Cc3ccccc3)C(=O)N2[C@@H]1c1ccc(O)cc1 | -0.127
33 | Cc1nc2cc(Br)ccc2c(=O)o1 | -0.267
34 | COCCOC(=O)N1C(=O)[C@@]2(c3ccccc31)[C@H](c1ccc(O)cc1)N1[C@H](c3ccccc3)[C@H](c3ccccc3)OC(=O)[C@H]1[C@@H]2C(=O)Nc1nc2ccccc2s1 | -0.167
35 | COCC(=C=CC[C@@H](O)c1cccc(OCCO)c1)C[C@@H](O)c1ccccn1 | -0.355
